# According to PubChem BioAssay (NCATS):
# Where “and” joins values, the source holds several entries; their conditions need not be identical. Identical values can stand only once. Values without a mark were called inactive. Inconclusive results are not listed. Calls of active or inactive are those of the source. Unless noted, the call rests on the fitted dose curve; in most records, active means well fitted curve in the direction sought with a large enough effect; inconclusive means small, poorly fitted or top-dose-only effect, or another doubt; inactive means no such curve, though single readings can be large; an effect the other way counts as inactive or inconclusive. Where a SMILES comes first, the peptide text is derived from it. [ ]: non-standard residue; d: D form. pGlu = O=C1CC[C@@H](C(=O)O)N1; Thz = O=C(O)[C@@H]1CSCN1
# Assays:
# Tov-21-G = test: Primary qHTS to identify gynecologic anti-cancer compounds using libraries of approved drugs and bioactive compounds (AID 1345084); settings: Gynecologic cancer cell panel viability, ATPlite luminescence, 48 h; series mostly up to 57.5 µM; further: nearly all actives have a fitted effect of over 55% in size; further: potency means the concentration at half of the fitted maximal effect; on activity change, negative = cytotoxicity: on the % scale 0 is the no-effect control and ±100 the full control effect
# In short: (§1)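 ATP-based viability (ATPlite), 1,000 cells/well, 16 h pre-incubation, 48 h compound at 37 C, 5% CO2, 15 min RT before read.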
# Tov112D = test: as above; settings: Gynecologic cancer cell panel viability, ATPlite luminescence, 48 h; series mostly up to 57.5 µM
# In short: as §1
# [1] = Drug repurposing screens with cells derived from glioblastoma tumor samples (AID 1345199); settings: GBM patient neurospheres viability, ATP luminescence, 48 h; further: nearly all actives have a fitted effect of over 40% in size; further: potency means the concentration at half of the fitted maximal effect; on activity, negative = cell killing: on the % scale 0 is the no-effect control and ±100 the full control effect
# In short: (§2)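 Primary testing used CD133+ neurospheres from four GBM patients, seven concentrations, 48 h exposure and ATP-based viability; confirmation added three slower-growing patient lines.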
# astro = test: as above; settings: viability, ATP luminescence, 48 h; series mostly up to 45.9 µM
# In short: as §2
# [2] = biological target: Nuclear receptor subfamily 1 group I member 2 (Rattus norvegicus) (UniProt Q9R1A7); test: qHTS assay for small molecule activators of the rat pregnane X receptor (rPXR) signaling pathway (AID 651751; call rule not given here; further: 0% is about no effect); settings: rPXR reporter cells, luciferase (One-Glo), 24 h
# Sequence of Nuclear receptor subfamily 1 group I member 2 (Rattus norvegicus) (Q9R1A7 whole entry, looked up): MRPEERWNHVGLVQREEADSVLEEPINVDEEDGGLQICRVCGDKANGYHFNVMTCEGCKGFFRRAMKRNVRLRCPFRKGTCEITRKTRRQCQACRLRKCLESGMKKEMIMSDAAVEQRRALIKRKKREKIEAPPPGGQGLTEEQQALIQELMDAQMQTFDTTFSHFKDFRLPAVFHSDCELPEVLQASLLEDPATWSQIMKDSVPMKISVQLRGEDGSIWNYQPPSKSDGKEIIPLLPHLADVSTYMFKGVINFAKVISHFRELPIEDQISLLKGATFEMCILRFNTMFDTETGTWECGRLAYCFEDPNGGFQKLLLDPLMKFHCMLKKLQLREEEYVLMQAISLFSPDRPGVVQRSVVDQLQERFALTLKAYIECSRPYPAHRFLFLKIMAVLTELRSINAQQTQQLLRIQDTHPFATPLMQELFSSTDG
# [3] = qHTS assay for small molecule activators of the human pregnane X receptor (PXR) signaling pathway (AID 720659; call rule not given here; further: 0% is about no effect)
# [4] = qHTS assay to identify inhibitors of the type 1 interferon - major histocompatibility complex class I in skeletal muscle: Counter screen cell viability and HiBit confirmation (AID 1347412); settings: iHSKM muscle cells + IFN-b, HiBiT or CellTiter-Glo, 24 h; further: potency means the concentration at half of the fitted maximal effect; nearly all actives have a fitted effect of over 60% in size
# In short: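 Duplicate plates, pinned identically: one read for HiBiT-tagged endogenous HLA-B luminescence, the other for ATP-content viability via CellTiter Glo. Cells were genome-engineered human myoblasts given 4 ng/ml IFN-b; compounds 12-pt, 1:3 from 46 uM final; 24 hr exposure.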
# [5] = at 45.9 µM (top of the series), tumour line B
# [6] = at 45.9 µM (top of the series), tumour line D
# [7] = at 46.1 µM (top of the series), tumour line C
# [8] = at 46 µM (top of the series), tumour line A
# [9] = at 20 µM (top of the series), tumour line C
# [10] = at 21.2 µM (top of the series), tumour line B
# [11] = at 21.2 µM (top of the series), tumour line D
# [12] = at 21.3 µM (top of the series), tumour line A
compound,measurement,setting,value
CCCCCCCCCCCCOCCO,Potency,Tov-21-G,inactive
same,Potency,Tov112D,inactive
CN1CCN(c2cc3c(nn2)Oc2ccccc2N3C)CC1,Potency,Tov-21-G,inactive
same,Potency,Tov112D,inactive
same,"activity, negative = cell killing",[1]; [5],-7.46%
same,Potency,[1]; tumour line A,11.2 µM (active)
O=C(Nc1ccc(C(=O)O)c(O)c1)c1ccccc1,Potency,Tov-21-G,inactive
same,Potency,Tov112D,inactive
same,"activity, negative = cell killing",[1]; [5],-14.9%
same,"activity, negative = cell killing",[1]; [6],-3.46%
same,"activity, negative = cell killing",[1]; [7],-18.9%
O=C(O)Cc1cccc(-c2cc(CCCCCCc3ccc(O[C@H]4O[C@H](CO)[C@@H](O)[C@H](O)[C@@H]4O)c(-c4cccc(CC(=O)O)c4)c3)ccc2O[C@H]2O[C@H](CO)[C@@H](O)[C@H](O)[C@@H]2O)c1,"activity change, negative = cytotoxicity",Tov-21-G,4.72% [at 0.462 µM]
same,"activity change, negative = cytotoxicity",Tov112D,13.8% [at 0.462 µM]
same,"activity, negative = cell killing",[1]; [5],-15%
same,"activity, negative = cell killing",[1]; [6],-11.6%
same,"activity, negative = cell killing",[1]; [8],-35.4%
same,"activity, negative = cell killing",[1]; [7],0.695%
CCCCCCCCCCCCCCCC(=O)OC(C)C,Potency,Tov-21-G,inactive
same,Potency,Tov112D,inactive
same,"activity, negative = cell killing",[1]; [5],-2.41%
same,"activity, negative = cell killing",[1]; [6],-2.14%
same,"activity, negative = cell killing",[1]; [8],-26.7%
same,"activity, negative = cell killing",[1]; [7],4.29%
same,Potency,astro,inactive
same,max response,[2],-0.444%
same,outcome,[3],inactive
[O-][n+]1ccccc1SSc1cccc[n+]1[O-],Potency,Tov-21-G,1.41 µM (active)
same,Potency,Tov112D,2.82 µM (active)
same,"activity, negative = cell killing",[1]; [7],-16.3%
same,Potency,[1]; tumour line A,7.08 µM (active)
same,Potency,[1]; tumour line B,15.8 µM (active)
same,Potency,[1]; tumour line D,7.08 µM (active)
same,Potency,[4]; HiBiT,0.496 µM (active)
same,Potency,[4]; Viability,0.991 µM (active)
O=C1CC[C@@H](C(=O)N2CSC[C@H]2C(=O)O)N1 ([pGlu]-[Thz]-OH),Potency,Tov-21-G,inactive
same,Potency,Tov112D,inactive
same,"activity, negative = cell killing",[1]; [5],-16.5%
same,"activity, negative = cell killing",[1]; [6],-0.509%
same,"activity, negative = cell killing",[1]; [8],-28.4%
same,"activity, negative = cell killing",[1]; [7],-18.5%
CCC1C(=O)OCC1Cc1cncn1C (stereo not drawn),Potency,Tov-21-G,inactive
same,Potency,Tov112D,inactive
same,"activity, negative = cell killing",[1]; [5],-2.95%
same,"activity, negative = cell killing",[1]; [6],-8.25%
same,"activity, negative = cell killing",[1]; [8],-25.3%
same,"activity, negative = cell killing",[1]; [7],-11.8%
same,Potency,astro,inactive
Cc1ccc(C(=O)c2ccc(CC(=O)O)n2C)cc1,Potency,Tov-21-G,inactive
same,Potency,Tov112D,inactive
same,"activity, negative = cell killing",[1]; [9],-5.11%
same,"activity, negative = cell killing",[1]; [10],-9.02%
same,"activity, negative = cell killing",[1]; [11],-3.08%
same,"activity, negative = cell killing",[1]; [12],-10.3%
CCCCCCCCCCCCCCCCCC(=O)O,Potency,Tov-21-G,inactive
same,Potency,Tov112D,inactive
same,"activity, negative = cell killing",[1]; [5],-6.65%
same,"activity, negative = cell killing",[1]; [6],-11.1%
same,"activity, negative = cell killing",[1]; [8],-19.5%
same,"activity, negative = cell killing",[1]; [7],-22.7%
same,max response,[2],1.24% and 3.12% and 0.368%
same,outcome,[3],inactive
Cc1onc(-c2c(F)cccc2Cl)c1C(=O)N[C@@H]1C(=O)N2[C@@H]1SC(C)(C)[C@@H]2C(=O)O,Potency,Tov-21-G,inactive
same,Potency,Tov112D,inactive
same,"activity, negative = cell killing",[1]; [5],-10.7% and -14.2%
same,"activity, negative = cell killing",[1]; [6],14.3% and -22.2%
same,"activity, negative = cell killing",[1]; [8],-14.1% and -18%
same,"activity, negative = cell killing",[1]; [7],9.01% and 7.31%
O=C(O)Cc1ccc(-c2ccccc2)cc1,Potency,Tov-21-G,inactive
same,Potency,Tov112D,inactive
same,"activity, negative = cell killing",[1]; [9],2.3%
same,"activity, negative = cell killing",[1]; [10],-5.31%
same,"activity, negative = cell killing",[1]; [11],-13.6%
same,"activity, negative = cell killing",[1]; [12],-23.3%
CC1(C)[C@@H](O[C@H]2O[C@H](C(=O)O)[C@@H](O)[C@H](O)[C@H]2O[C@@H]2O[C@H](C(=O)O)[C@@H](O)[C@H](O)[C@H]2O)CC[C@]2(C)[C@H]3C(=O)C=C4[C@@H]5C[C@@](C)(C(=O)O)CC[C@]5(C)CC[C@@]4(C)[C@]3(C)CC[C@@H]12,Potency,Tov-21-G,inactive
same,Potency,Tov112D,inactive
same,"activity, negative = cell killing",[1]; [5],-9.84%
same,"activity, negative = cell killing",[1]; [6],5.57%
same,"activity, negative = cell killing",[1]; [8],-2.05%
same,"activity, negative = cell killing",[1]; [7],21.2%
same,Potency,astro,inactive
Nc1c(CC(=O)O)cccc1C(=O)c1ccc(Br)cc1,Potency,Tov-21-G,inactive
same,Potency,Tov112D,inactive
same,"activity, negative = cell killing",[1]; [5],-6.17%
same,"activity, negative = cell killing",[1]; [6],-6.69%
same,"activity, negative = cell killing",[1]; [8],-19.8%
same,"activity, negative = cell killing",[1]; [7],10.2%
Cc1c(N)c(=O)n(-c2ccccc2)n1C,Potency,Tov-21-G,inactive
same,Potency,Tov112D,inactive
same,"activity, negative = cell killing",[1]; [9],-1.09%
same,"activity, negative = cell killing",[1]; [10],-6%
same,"activity, negative = cell killing",[1]; [11],-16.4%
same,"activity, negative = cell killing",[1]; [12],-17.4%
O=C1CN(/N=C/c2ccc([N+](=O)[O-])o2)C(=O)N1,Potency,Tov-21-G,inactive
same,Potency,Tov112D,inactive
same,"activity, negative = cell killing",[1]; [5],-5.05%
same,"activity, negative = cell killing",[1]; [6],-3.4%
same,"activity, negative = cell killing",[1]; [8],-24.2%
same,"activity, negative = cell killing",[1]; [7],-8.71%
same,Potency,astro,inactive
same,max response,[2],-1.4%
same,outcome,[3],inactive
O=C(OCc1ccccc1)c1ccccc1,Potency,Tov-21-G,inactive
same,Potency,Tov112D,inactive
same,"activity, negative = cell killing",[1]; [5],-4.23%
same,"activity, negative = cell killing",[1]; [6],-19%
same,"activity, negative = cell killing",[1]; [8],-13.2%
same,"activity, negative = cell killing",[1]; [7],-10.1%
same,Potency,astro,inactive
same,max response,[2],-3.55%
same,outcome,[3],inactive
O=C(O)[C@H](CC(=O)N1C[C@H]2CCCC[C@H]2C1)Cc1ccccc1,Potency,Tov-21-G,inactive
same,Potency,Tov112D,inactive
same,"activity, negative = cell killing",[1]; [5],-13.2%
same,"activity, negative = cell killing",[1]; [6],-11.7%
same,"activity, negative = cell killing",[1]; [8],-25.9%
same,"activity, negative = cell killing",[1]; [7],-20.5%
same,Potency,astro,inactive
CN(C)[C@@H]1C(=O)C(C(=O)NCN2CCCC2)=C(O)[C@@]2(O)C(=O)C3=C(O)c4c(O)cccc4[C@@](C)(O)C3C[C@@H]12 (stereo partly drawn),Potency,Tov-21-G,inactive
same,Potency,Tov112D,inactive
same,"activity, negative = cell killing",[1]; [9],-9.38%
same,"activity, negative = cell killing",[1]; [10],-5.39%
same,"activity, negative = cell killing",[1]; [11],11.2%
same,"activity, negative = cell killing",[1]; [12],-7.96%
same,"activity, negative = cell killing",[1]; [5],-10.2%
same,"activity, negative = cell killing",[1]; [6],-31.8%
same,"activity, negative = cell killing",[1]; [7],27.9%
same,Potency,astro,inactive
C[C@H](O)[C@H](O)[C@H]1CNc2nc(N)[nH]c(=O)c2N1,Potency,Tov-21-G,inactive
same,Potency,Tov112D,inactive
same,"activity, negative = cell killing",[1]; [5],-2.46%
same,"activity, negative = cell killing",[1]; [6],16.1%
same,"activity, negative = cell killing",[1]; [8],-18.9%
same,"activity, negative = cell killing",[1]; [7],11.1%
